Data reported in PubChem BioAssay AID1347069 (National Center for Advancing Translational Sciences (NCATS), 2019).
Fewer than 10 of roughly 44,000 compounds were called active. Only a sample is shown. A number with no mark means an inactive call. Calls come from the whole dose curve; as a rule, active = well fitted inhibition curve with a large enough effect; inconclusive = small, poorly fitted or top-dose-only effect; inactive = flat fitted curve, though single readings scatter.

Target: Tumor susceptibility gene 101 protein (Homo sapiens) (UniProt Q99816)
Experiment: qHTS Validation Assay for Inhibitors of HIV-1 Budding by Blocking the Interaction of PTAP/TSG101: Sytravon Library Screen; note: 0% is about no effect
Settings: Fluorescence polarization, FITC-PTAP peptide/Tsg101, 20 min; series mostly up to 115 µM; activity change, negative = inhibition: at the top concentration
In short: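 Fluorescence polarization: Tsg101 binding domain (10 uM final) in 10 mM HEPES pH 7.5, 0.15 M NaCl, 0.01% Tween 20, 3 mM EDTA, 0.1 mM TCEP; compounds pinned; FITC-PTAP peptide 50 nM final; 20 min, r.t.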

Tumor susceptibility gene 101 protein (Homo sapiens), sequence (Q99816 whole entry, looked up): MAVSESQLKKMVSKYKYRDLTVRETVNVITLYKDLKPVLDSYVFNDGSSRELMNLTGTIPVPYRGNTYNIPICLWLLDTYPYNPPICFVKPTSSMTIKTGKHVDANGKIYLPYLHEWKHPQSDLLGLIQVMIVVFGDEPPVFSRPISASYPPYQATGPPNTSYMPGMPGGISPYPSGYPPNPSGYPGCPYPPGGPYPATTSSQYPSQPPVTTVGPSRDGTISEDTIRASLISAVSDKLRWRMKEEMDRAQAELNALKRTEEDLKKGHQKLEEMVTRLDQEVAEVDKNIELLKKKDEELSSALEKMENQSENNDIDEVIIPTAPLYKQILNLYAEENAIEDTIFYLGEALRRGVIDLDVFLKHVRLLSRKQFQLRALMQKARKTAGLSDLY

Q: How did the “activity change, negative = inhibition” value turn out when `O=C(Cn1ncc2c3ccccc3n(Cc3ccccc3)c2c1=O)NC1CCCCCC1` was run?
A: -1.3%

Q: For `COc1cc(Cl)c(C)cc1NC(=O)CCc1nc2cccnc2n1Cc1cccs1`, which “activity change, negative = inhibition” value is on record?
A: -0.925%

Q: Which “activity change, negative = inhibition” value does the source give for `CCOC(=O)C1CCCN(C(=O)c2ccc(-n3ccc4ccccc43)s2)C1` (stereo unspecified) here?
A: -0.557%

Q: Which “activity change, negative = inhibition” value does the source give for `COc1ccccc1CNC(=O)c1ccc(NC(=O)N2CC(C)Sc3ccccc32)cc1` (stereo unspecified) here?
A: -5.63%

Q: `CCC(=O)N1CCc2cc(Br)cc(S(=O)(=O)Nc3ccc(C)cc3C)c21` was tested. Which “activity change, negative = inhibition” value did it give?
A: -1.22%

Q: With `Cc1ccccc1-c1nc2cc(NC(=O)c3cccc(OCCC(C)C)c3)ccc2o1` as the compound, how does the “activity change, negative = inhibition” value read?
A: 5.77%

Q: For `COc1ccc2c(CNCCc3ccccc3C)c(C(=O)O)n(Cc3ccccc3C)c2c1`, which “activity change, negative = inhibition” value is on record?
A: -3.79%

Q: How did the “activity change, negative = inhibition” value turn out when `Cc1ccccc1CNC(=O)CCc1cn(Cc2ccccc2C)c2ccccc12` was run?
A: 10.9%

Q: With `Cc1ccccc1-c1nc2scc(CCNC(=O)C(=O)Nc3ccc(F)cc3F)n2n1` as the compound, how does the “activity change, negative = inhibition” value read?
A: -0.431%

Q: With `Fc1ccc(-c2nn(-c3ccccc3Cl)c3c2cnc2ccccc23)cc1` as the compound, how does the “activity change, negative = inhibition” value read?
A: 2.46%

Q: `CCOC(=O)c1c(C)oc2ccc(N(C(=O)c3ccncc3)S(=O)(=O)c3ccc(CC)cc3)cc12` was tested. Which “activity change, negative = inhibition” value did it give?
A: 1.17%

Q: Which “activity change, negative = inhibition” value does the source give for `O=S(=O)(c1ccc(Br)cc1)c1nnn2c1nc(NC1CCCCCC1)c1sccc12` here?
A: -3.9%

Q: Which “activity change, negative = inhibition” value does the source give for `O=C(CCS(=O)(=O)c1ccccc1)N(Cc1cccnc1)c1nc2c(F)cccc2s1` here?
A: -1.2%

Q: Which “activity change, negative = inhibition” value does the source give for `COc1ccc(CCNC(=O)CN2C(=O)COc3ccc(S(=O)(=O)N4CCCC4)cc32)cc1OC` here?
A: -6.56%

Q: Which “activity change, negative = inhibition” value does the source give for `CCOc1ccccc1C(=O)Nc1ccc(S(=O)(=O)N2CCCCC2c2cccnc2)cc1` (stereo unspecified) here?
A: 1.42%

Q: Which “activity change, negative = inhibition” value does the source give for `Cc1cccc(NC(=O)c2ccc(F)c(S(=O)(=O)N(C)C3CCCCC3)c2)c1` here?
A: 0.693%

Q: How did the “activity change, negative = inhibition” value turn out when `COc1cc(NC(=O)CSc2nc3nc(C)c(Cc4ccc(C)cc4)c(C)n3n2)cc(OC)c1OC` was run?
A: -13.3%

Q: `Cc1cc(Nc2cccc(C(F)(F)F)c2)nc2ccc(NC(=O)c3ccc(=O)[nH]c3)cc12` was tested. Which “activity change, negative = inhibition” value did it give?
A: 1.63%

Q: `COc1ccc(Cn2c(=O)n(-c3ccccc3C)c(=O)c3c4c(sc32)CN(C(C)=O)CC4)cc1` was tested. Which “activity change, negative = inhibition” value did it give?
A: -0.737%

Q: With `Cc1ccc(C)c(N2CCN(C(c3ccccc3)c3nnc(-c4ccccc4)o3)CC2)c1` (stereo unspecified) as the compound, how does the “activity change, negative = inhibition” value read?
A: 0.0723%

Q: With `CC(C)c1ccc(S(=O)(=O)Nc2ccc(O)c(Sc3nc4ccccc4s3)c2)cc1` as the compound, how does the “activity change, negative = inhibition” value read?
A: -8.58%

Q: With `COc1ccccc1-n1c(-c2ccc(C)cc2)cn2c3c(=O)n(C)c(=O)n(C)c3nc12` as the compound, how does the “activity change, negative = inhibition” value read?
A: -1.18%

Q: How did the “activity change, negative = inhibition” value turn out when `Cc1cc(C)cc(NC(=O)c2cnc3sc(N4CCCC4)nn3c2=O)c1` was run?
A: -0.768%

Q: For `Cc1cc2c(cc1C)C(c1cccc(OC(C)C)c1)CC(=O)N2` (stereo unspecified), which “activity change, negative = inhibition” value is on record?
A: -1.3%

Q: Which “activity change, negative = inhibition” value does the source give for `COc1ccc(NC(=O)Nc2cccc(-c3noc(C)n3)c2)cc1` here?
A: -0.369%

Q: With `CCc1ccc(NC(=O)c2cnc3c(-c4ccccc4)c(C)nn3c2C)cc1` as the compound, how does the “activity change, negative = inhibition” value read?
A: -1.8%

Q: `O=C(CSCc1cnn(-c2ccccc2)c1-n1cccc1)NCc1ccc(Cl)cc1` was tested. Which “activity change, negative = inhibition” value did it give?
A: -1.64%

Q: With `CC1=C(C(=O)OCC2CCCCC2)C(c2c(F)cccc2Cl)CC(=O)N1` (stereo unspecified) as the compound, how does the “activity change, negative = inhibition” value read?
A: -0.961%

Q: Which “activity change, negative = inhibition” value does the source give for `COc1ccc(-c2nc(Cn3c(=O)cc(C)c4c(C)nn(-c5ccccc5)c43)c(C)o2)cc1OC` here?
A: 1.24%

Q: With `CN(Cc1ccccc1)c1ncnc2onc(-c3ccc(F)cc3)c12` as the compound, how does the “activity change, negative = inhibition” value read?
A: -1.11%

Q: For `COc1ccc(-c2csc(-c3c(N)c(C(=O)c4ccc(OC)c(OC)c4)n4ccccc34)n2)cc1`, which “activity change, negative = inhibition” value is on record?
A: 3.42%

Q: With `Cc1ccc(/C=C(\C#N)C(=O)Nc2cc(C)ccc2C)cc1` as the compound, how does the “activity change, negative = inhibition” value read?
A: -0.172%

Q: With `CC1CCC(N2CC(=O)N(CCC3=CCCCC3)C(c3ccc(F)cc3)C2=O)CC1` (stereo unspecified) as the compound, how does the “activity change, negative = inhibition” value read?
A: -9.66%

Q: Which “activity change, negative = inhibition” value does the source give for `COc1ccccc1CNc1nc2ccc(Cl)cc2n2cnnc12` here?
A: -1.28%

Q: `Cc1cccc(C(C)C)c1NC(=O)C(NS(=O)(=O)c1cccc2nsnc12)c1ccccc1` (stereo unspecified) was tested. Which “activity change, negative = inhibition” value did it give?
A: -0.333%

Q: How did the “activity change, negative = inhibition” value turn out when `Cc1ccccc1-n1c(=O)c2ccccc2n(Cc2ccc(F)cc2)c1=O` was run?
A: -2.61%

Q: `Cn1c(=O)sc2cc(NS(=O)(=O)c3ccc(C(C)(C)C)cc3)ccc21` was tested. Which “activity change, negative = inhibition” value did it give?
A: -5.39%

Q: How did the “activity change, negative = inhibition” value turn out when `CCCCn1cc(S(=O)(=O)c2ccc(OCC)cc2)c(=O)c2cc(OC)c(OC)cc21` was run?
A: -6.12%

Q: `COc1cccc(N=C2SC(C(=O)Nc3cccc(Cl)c3)CC(=O)N2C)c1` (stereo unspecified) was tested. Which “activity change, negative = inhibition” value did it give?
A: -1.5%

Q: `Cc1ccc(-c2nn3c(=O)cc(CN4CCN(S(=O)(=O)c5ccc(Cl)cc5)CC4)nc3s2)cc1` was tested. Which “activity change, negative = inhibition” value did it give?
A: -1.06%

Q: For `COc1ccccc1OCC(=O)Nc1nnc2n1CCS2`, which “activity change, negative = inhibition” value is on record?
A: -0.292%

Q: Which “activity change, negative = inhibition” value does the source give for `Cc1cccc(Cc2c(C)nc3nc(SCc4ccccc4Cl)nn3c2C)c1` here?
A: 0.0529%

Q: How did the “activity change, negative = inhibition” value turn out when `Cc1oc(-c2ccccc2)nc1Cn1c(SCc2cccc(C(F)(F)F)c2)nc2cccnc21` was run?
A: 0.507%

Q: `Cc1cccc(NC(=O)N2CCN(C)c3ncccc32)c1C` was tested. Which “activity change, negative = inhibition” value did it give?
A: -11.3%

Q: For `CCOc1ccccc1CNC(=O)c1ccc(-n2c(C)cc3c2CCC(C)C3)cc1` (stereo unspecified), which “activity change, negative = inhibition” value is on record?
A: 1.74%

Q: Which “activity change, negative = inhibition” value does the source give for `CCN(CC)S(=O)(=O)c1ccc(C(=O)N=c2sc3cccc(OC)c3n2C)cc1` here?
A: 2.51%

Q: With `CCc1nn(CCCC(=O)NCc2ccccc2OC)c(=O)c2cc3occc3n12` as the compound, how does the “activity change, negative = inhibition” value read?
A: -0.0025%

Q: `Cc1oc(C)c2c(=O)cc(-c3ccc4c(c3)OCO4)cc(OC(=O)c3ccc(Cl)cc3)c12` was tested. Which “activity change, negative = inhibition” value did it give?
A: -2.11%

Q: `CCCCOC(=O)/C(C#N)=C/c1ccc(-c2cccc(C(F)(F)F)c2)o1` was tested. Which “activity change, negative = inhibition” value did it give?
A: 8.04%

Q: With `CC(=O)Nc1ccc(NC(=O)c2cc3sccc3n2Cc2ccc(F)cc2)cc1` as the compound, how does the “activity change, negative = inhibition” value read?
A: -6.8%

Q: How did the “activity change, negative = inhibition” value turn out when `Cc1ccc(NC(=O)Cc2ccc(NC(=O)N3CCCCc4ccccc43)cc2)cc1` was run?
A: 0.025%

Q: For `COc1ccc(CCNC(=O)c2ccc3c(c2)nc(C)n3-c2ccc(Br)cc2)cc1OC`, which “activity change, negative = inhibition” value is on record?
A: 0.65%

Q: Which “activity change, negative = inhibition” value does the source give for `CC(C)Cn1c(C2CC(=O)N(c3ccccc3Cl)C2)nc2ccccc21` (stereo unspecified) here?
A: 1.31%

Q: How did the “activity change, negative = inhibition” value turn out when `NS(=O)(=O)c1ccc(NC(=O)COc2ccc(S(=O)(=O)NC3CCCCC3)cc2)cc1` was run?
A: -1.5%

Q: With `CCOc1ccccc1CNC(=O)c1ccc2c(c1)nc1n2CCC(C)C1` (stereo unspecified) as the compound, how does the “activity change, negative = inhibition” value read?
A: -0.0943%

Q: Which “activity change, negative = inhibition” value does the source give for `CCOC(=O)c1cc2c(=O)n3ccccc3nc2n(CC2CCCO2)c1=NC(=O)c1ccccc1F` (stereo unspecified) here?
A: 0.0852%
